Measured values published in PubChem BioAssay (Tox21).
Values joined by “and” are separate entries in the source; they are usually repeats but may differ in a detail not shown here. Identical values can stand only once. Results filed as inconclusive are left out. Active and inactive are the calls of the source. Unless noted, the call rests on the fitted dose curve; in most records, active means well fitted curve in the direction sought with a large enough effect in the repeat runs; inconclusive means weak or mixed curves; inactive means no such curve, though single readings can be large; an effect the other way counts as inactive or inconclusive.

How the values were obtained:
[1] = molecular target: Acetylcholinesterase (Homo sapiens) (UniProt P22303); assay: Acetylcholinesterase (AChE) small molecule antagonists: enzyme-based qHTS assay with human liver microsomes (AID 1347399; calls by dose curve; further: nearly all actives have a fitted effect of over 60% in size); details: Potency: qHTS inhibition
Chain of Acetylcholinesterase (Homo sapiens) (P22303 whole entry, looked up): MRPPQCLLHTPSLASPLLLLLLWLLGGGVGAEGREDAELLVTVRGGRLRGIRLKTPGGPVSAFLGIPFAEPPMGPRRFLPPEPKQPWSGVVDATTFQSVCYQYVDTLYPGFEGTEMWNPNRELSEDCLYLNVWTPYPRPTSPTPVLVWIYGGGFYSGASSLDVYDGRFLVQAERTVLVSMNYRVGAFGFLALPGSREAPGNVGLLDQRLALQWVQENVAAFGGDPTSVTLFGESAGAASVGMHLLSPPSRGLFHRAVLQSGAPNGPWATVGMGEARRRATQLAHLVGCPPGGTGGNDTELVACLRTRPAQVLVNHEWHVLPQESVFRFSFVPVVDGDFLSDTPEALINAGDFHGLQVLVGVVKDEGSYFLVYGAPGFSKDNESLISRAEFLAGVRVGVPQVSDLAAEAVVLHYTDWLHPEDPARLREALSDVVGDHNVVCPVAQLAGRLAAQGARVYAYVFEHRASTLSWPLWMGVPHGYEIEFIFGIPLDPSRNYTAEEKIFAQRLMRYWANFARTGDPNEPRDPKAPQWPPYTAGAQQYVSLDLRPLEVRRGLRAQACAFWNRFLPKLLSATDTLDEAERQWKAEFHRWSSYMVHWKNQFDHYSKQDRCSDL
How it was run: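 Recombinant human AChE (50 mU/mL in the enzyme mix) and human liver microsomes (0.25 mg/mL final) were preincubated with compound and NADPH (0.25 mg/mL final) for 30 min at 37 C. Acetylthiocholine/DTNB was then added; thiocholine was read colorimetrically after 10 min at room temperature.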

[2] = molecular target: Cytochrome P450 2D6 (Homo sapiens) (UniProt P10635); assay: Cytochrome P450 Family 2 Subfamily D Member 6 (CYP2D6) small molecule antagonists: luciferase reporter qHTS assay (AID 1671196); further: nearly all actives have a fitted effect of over 50% in size; further: potency means the concentration at half of the fitted maximal effect
Chain of Cytochrome P450 2D6 (Homo sapiens) (P10635 whole entry, looked up): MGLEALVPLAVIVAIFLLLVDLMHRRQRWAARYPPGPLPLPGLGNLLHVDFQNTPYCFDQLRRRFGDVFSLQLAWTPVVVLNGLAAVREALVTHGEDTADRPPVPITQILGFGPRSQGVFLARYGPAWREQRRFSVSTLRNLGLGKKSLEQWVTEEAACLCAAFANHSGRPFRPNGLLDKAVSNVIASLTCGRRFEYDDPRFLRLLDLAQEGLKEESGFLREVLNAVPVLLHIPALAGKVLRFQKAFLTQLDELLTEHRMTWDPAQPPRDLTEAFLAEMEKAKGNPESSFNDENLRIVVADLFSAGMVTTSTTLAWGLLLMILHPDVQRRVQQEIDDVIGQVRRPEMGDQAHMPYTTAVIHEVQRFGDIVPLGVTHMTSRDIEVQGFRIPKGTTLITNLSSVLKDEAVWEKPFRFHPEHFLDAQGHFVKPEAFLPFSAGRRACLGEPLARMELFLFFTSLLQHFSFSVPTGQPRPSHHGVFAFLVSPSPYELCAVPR
How it was run: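 Read-out is luminescence from luciferin formed by CYP2D6 turnover of a proluciferin substrate, recorded as relative luminescence units. Reactions ran 1 h at room temperature after NADPH regeneration solution was added.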

[3] = molecular target: Cytochrome P450 2C9 (Homo sapiens) (UniProt P11712); assay: Cytochrome P450 Family 2 Subfamily C Member 9 (CYP2C9) small molecule antagonists: luciferase reporter qHTS assay (AID 1671198); further: nearly all actives have a fitted effect of over 50% in size; further: potency means the concentration at half of the fitted maximal effect
Chain of Cytochrome P450 2C9 (Homo sapiens) (P11712 whole entry, looked up): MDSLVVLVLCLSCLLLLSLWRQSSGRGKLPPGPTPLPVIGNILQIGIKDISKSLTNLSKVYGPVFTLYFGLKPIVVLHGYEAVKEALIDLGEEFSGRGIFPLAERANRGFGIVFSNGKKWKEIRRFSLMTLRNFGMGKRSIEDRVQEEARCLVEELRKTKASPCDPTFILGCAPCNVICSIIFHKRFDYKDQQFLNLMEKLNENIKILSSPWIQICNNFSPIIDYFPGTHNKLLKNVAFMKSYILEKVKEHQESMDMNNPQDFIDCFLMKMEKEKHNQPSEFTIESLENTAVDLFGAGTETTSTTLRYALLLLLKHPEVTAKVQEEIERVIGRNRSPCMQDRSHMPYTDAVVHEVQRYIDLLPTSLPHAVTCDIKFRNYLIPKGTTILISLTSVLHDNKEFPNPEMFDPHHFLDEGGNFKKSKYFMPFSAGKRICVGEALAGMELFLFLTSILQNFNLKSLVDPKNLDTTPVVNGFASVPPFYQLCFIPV
How it was run: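 CYP2C9 activity was measured with a P450-Glo proluciferin substrate. Enzyme–substrate mix was held with compound for 10 min at room temperature, then NADPH regeneration solution was added for 1 h at 37C. Luciferin product was read as luminescence.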

[4] = molecular target: Cytochrome P450 1A2 (Homo sapiens) (UniProt P05177); assay: Cytochrome P450 Family 1 Subfamily A Member 2 (CYP1A2) small molecule antagonists: luciferase reporter qHTS assay (AID 1671199); further: nearly all actives have a fitted effect of over 50% in size; further: potency means the concentration at half of the fitted maximal effect
Chain of Cytochrome P450 1A2 (Homo sapiens) (P05177 whole entry, looked up): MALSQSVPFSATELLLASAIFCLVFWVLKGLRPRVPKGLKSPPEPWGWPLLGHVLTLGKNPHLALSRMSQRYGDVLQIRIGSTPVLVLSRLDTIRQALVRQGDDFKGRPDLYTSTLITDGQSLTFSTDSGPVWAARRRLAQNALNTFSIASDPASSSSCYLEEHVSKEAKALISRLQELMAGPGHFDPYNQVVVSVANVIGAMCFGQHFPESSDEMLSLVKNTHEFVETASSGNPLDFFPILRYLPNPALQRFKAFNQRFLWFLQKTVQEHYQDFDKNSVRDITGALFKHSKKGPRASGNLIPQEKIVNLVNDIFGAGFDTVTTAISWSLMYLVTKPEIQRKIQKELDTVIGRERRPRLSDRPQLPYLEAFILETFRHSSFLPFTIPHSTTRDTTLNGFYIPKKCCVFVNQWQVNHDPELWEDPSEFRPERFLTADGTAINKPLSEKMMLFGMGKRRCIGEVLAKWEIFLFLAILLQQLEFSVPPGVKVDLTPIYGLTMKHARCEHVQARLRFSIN
How it was run: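 P450-Glo CYP1A2, 1536-well qHTS: enzyme/proluciferin substrate + cpd (DMSO), 10 min RT; NADPH regen, 1 h RT; detection reagent, 20 min; luminescence, RLU.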

[5] = molecular target: Voltage-gated inwardly rectifying potassium channel KCNH2 (Homo sapiens) (UniProt Q12809); assay: Human Ether-a-go-go-Related Gene (hERG) channel small molecule antagonists: fluorescence cell-based qHTS assay (AID 1671200); further: nearly all actives have a fitted effect of over 50% in size; further: potency means the concentration at half of the fitted maximal effect
Chain of Voltage-gated inwardly rectifying potassium channel KCNH2 (Homo sapiens) (Q12809 whole entry, looked up): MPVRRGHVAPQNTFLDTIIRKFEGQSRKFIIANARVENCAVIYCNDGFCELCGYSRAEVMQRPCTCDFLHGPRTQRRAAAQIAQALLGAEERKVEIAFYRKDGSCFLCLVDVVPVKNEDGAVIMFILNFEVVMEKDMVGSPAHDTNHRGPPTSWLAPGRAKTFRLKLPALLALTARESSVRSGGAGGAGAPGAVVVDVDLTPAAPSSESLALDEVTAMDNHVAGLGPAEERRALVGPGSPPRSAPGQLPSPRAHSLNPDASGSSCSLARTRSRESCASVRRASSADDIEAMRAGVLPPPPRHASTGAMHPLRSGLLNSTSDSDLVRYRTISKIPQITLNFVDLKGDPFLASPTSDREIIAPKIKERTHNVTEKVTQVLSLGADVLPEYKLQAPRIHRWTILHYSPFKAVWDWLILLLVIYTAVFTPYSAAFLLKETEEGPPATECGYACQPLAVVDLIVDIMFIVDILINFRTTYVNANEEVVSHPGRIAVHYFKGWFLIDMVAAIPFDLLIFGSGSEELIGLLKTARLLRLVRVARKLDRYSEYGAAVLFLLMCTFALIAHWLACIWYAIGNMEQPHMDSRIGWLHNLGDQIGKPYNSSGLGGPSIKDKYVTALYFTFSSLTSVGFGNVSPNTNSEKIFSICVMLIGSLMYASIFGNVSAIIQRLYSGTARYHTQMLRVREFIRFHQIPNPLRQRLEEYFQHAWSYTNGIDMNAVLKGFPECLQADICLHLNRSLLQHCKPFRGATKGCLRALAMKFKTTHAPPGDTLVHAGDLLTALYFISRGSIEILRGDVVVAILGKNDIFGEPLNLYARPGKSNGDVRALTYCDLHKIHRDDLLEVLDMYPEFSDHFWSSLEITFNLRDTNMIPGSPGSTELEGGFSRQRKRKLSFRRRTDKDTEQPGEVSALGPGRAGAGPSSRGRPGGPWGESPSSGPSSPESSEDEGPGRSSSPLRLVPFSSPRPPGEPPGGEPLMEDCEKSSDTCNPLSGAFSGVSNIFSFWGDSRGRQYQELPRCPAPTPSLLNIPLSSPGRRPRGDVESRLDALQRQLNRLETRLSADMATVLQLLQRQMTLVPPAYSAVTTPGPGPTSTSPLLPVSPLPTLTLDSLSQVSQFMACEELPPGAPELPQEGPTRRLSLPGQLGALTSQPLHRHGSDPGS
How it was run: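 Thallium served as the potassium surrogate; its influx into dye-loaded U2OS cells carrying the channel was measured by fluorescence over 2 min.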

[6] = molecular target: Cytochrome P450 2C19 (Homo sapiens) (UniProt P33261); assay: Cytochrome P450 Family 2 Subfamily C Member 19 (CYP2C19) small molecule antagonists: luciferase reporter qHTS assay (AID 1671197); further: nearly all actives have a fitted effect of over 65% in size; further: potency means the concentration at half of the fitted maximal effect
Chain of Cytochrome P450 2C19 (Homo sapiens) (P33261 whole entry, looked up): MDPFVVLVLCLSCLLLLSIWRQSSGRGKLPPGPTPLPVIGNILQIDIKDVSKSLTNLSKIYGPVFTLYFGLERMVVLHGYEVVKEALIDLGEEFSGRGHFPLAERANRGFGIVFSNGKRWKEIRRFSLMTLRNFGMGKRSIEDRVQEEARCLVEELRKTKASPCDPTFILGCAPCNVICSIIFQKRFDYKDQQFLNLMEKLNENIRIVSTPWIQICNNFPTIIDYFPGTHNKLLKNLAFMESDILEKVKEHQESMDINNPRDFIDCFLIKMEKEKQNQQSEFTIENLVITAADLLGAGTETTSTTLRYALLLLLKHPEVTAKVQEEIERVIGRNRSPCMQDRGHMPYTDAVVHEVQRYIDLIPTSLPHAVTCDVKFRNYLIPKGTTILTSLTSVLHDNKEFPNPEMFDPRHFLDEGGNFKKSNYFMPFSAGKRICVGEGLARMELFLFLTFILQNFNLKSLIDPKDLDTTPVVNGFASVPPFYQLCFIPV
How it was run: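 Compounds were tested on CYP2C19 activity via proluciferin conversion to luciferin. The 37C, 1 h reaction followed NADPH addition; detection reagent stopped it.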

[7] = molecular target: Cytochrome P450 3A4 (Homo sapiens) (UniProt P08684); assay: Cytochrome P450 Family 3 Subfamily A Member 4 (CYP3A4) small molecule antagonists: luciferase reporter qHTS assay (AID 1671201); further: nearly all actives have a fitted effect of over 50% in size; further: potency means the concentration at half of the fitted maximal effect
Chain of Cytochrome P450 3A4 (Homo sapiens) (P08684 whole entry, looked up): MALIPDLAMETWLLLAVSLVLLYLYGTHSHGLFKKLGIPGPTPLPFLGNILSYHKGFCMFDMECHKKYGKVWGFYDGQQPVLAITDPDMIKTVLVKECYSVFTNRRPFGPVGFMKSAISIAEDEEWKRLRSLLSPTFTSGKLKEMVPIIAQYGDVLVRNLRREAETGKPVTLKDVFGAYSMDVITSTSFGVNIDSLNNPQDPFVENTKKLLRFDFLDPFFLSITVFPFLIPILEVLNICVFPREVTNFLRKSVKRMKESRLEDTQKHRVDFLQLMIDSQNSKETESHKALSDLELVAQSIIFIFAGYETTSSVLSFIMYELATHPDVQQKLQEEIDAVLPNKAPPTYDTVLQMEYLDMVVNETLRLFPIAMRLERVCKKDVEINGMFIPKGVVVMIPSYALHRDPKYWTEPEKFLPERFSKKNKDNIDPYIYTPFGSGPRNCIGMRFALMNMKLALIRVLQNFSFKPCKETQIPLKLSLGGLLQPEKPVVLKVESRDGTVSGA
How it was run: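 Relative luminescence units after 20 min with luciferin detection reagent served as read-out. Beforehand, CYP3A4 turned over a proluciferin substrate for 1 h at room temperature with NADPH regeneration, following 10 min compound preincubation.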

Measured: Potency

CCOC(=O)c1ccccc1S(=O)(=O)NC(=O)Nc1nc(Cl)cc(OC)n1
not listed: [6] | [7]
inactive: all other assays above

CCOCCOC(C)=O
active: [2] 71 µM | [6] 79.6 µM | [4] 43.5 µM
inactive: [1] | [7]

CC(C)OC(=O)C(O)(c1ccc(Cl)cc1)c1ccc(Cl)cc1
inactive: [1] | [7]
active: [2] 31.7 µM | [6] 2 µM | [3] 8.94 µM | [5] 21.9 µM

ClC(Cl)=C(c1ccc(Cl)cc1)c1ccc(Cl)cc1
active: [6] 409 nM and 710 nM | [3] 14.5 µM and 12.6 µM | [4] 5.78 µM and 5.64 µM
inactive: [1] | [2] | [7]

Cc1cc(SCc2sc(-c3ccc(C(F)(F)F)c(F)c3)nc2C)ccc1OCC(=O)O
active: [3] 35.6 µM
not listed: [4]
inactive: all other assays above

CC(C)CBr
not listed: [6]
inactive: all other assays above

C[C@]12CC[C@H]3[C@@H](CCC4=CC(=O)CC[C@@]43C)[C@@H]1CC[C@@H]2O
inactive: [1] | [2] | [6] | [7]

CCCCCCCCCCCCCCC(Br)C(=O)O (centres undefined)
not listed: [3] | [4]
inactive: all other assays above

ClC(Cl)=C(Cl)Cl
not listed: [4] | [5]
inactive: all other assays above

CC(=O)c1cc(C(C)(C)C)cc2c1CCC2(C)C
inactive: [1] | [2] | [6] | [7]
active: [4] 31.7 µM

CC(C)(COCC1CO1)COCC1CO1 (centres undefined)
active: [6] 79.6 µM
not listed: [2]
inactive: all other assays above

O=[N+]([O-])c1ccc2ccc3cccc4ccc1c2c34
active: [4] 0.224 µM
not listed: [2]
inactive: all other assays above

Clc1ccc(C(c2ccc(Cl)cc2)C(Cl)(Cl)Cl)cc1
inactive: [1] | [7]
active: [6] 20.2 nM and 17.8 nM and 69.2 nM | [3] 2.26 µM and 10 µM and 3.89 µM | [4] 12.6 µM and 13.8 µM | [5] 13.8 µM

O=C(NC(=O)c1c(F)cccc1F)Nc1cc(Cl)c(OC(F)(F)C(F)F)c(Cl)c1
active: [6] 79.6 µM | [3] 39.9 µM
inactive: [1] | [5] | [7]

CCC[CH2][Sn]([CH2]CCC)([CH2]CCC)[O]C(=O)c1ccccc1
active: [6] 1.59 µM | [3] 12.6 µM | [5] 4.9 µM | [7] 35.6 µM
inactive: [1]

ClC1=C(Cl)[C@]2(Cl)[C@@H]3[C@@H](Cl)[C@@H](Cl)C[C@@H]3[C@@]1(Cl)C2(Cl)Cl
not listed: [2]
inactive: all other assays above

C1CCC2CCCCC2C1 (centres undefined)
not listed: [2]
inactive: all other assays above

CC(C)CC(C)Nc1ccc(Nc2ccccc2)cc1 (centres undefined)
active: [6] 0.698 µM | [3] 3.5 µM | [4] 22.1 µM | [5] 24.1 µM | [7] 31.2 µM
inactive: [1]

ClCCN1CCOCC1
not listed: [2] | [5]
inactive: all other assays above
